# Data taken from the supplement of paper PMC10981050.
# “And” between values parts separate entries of the source, which are not always exact repeats. Equal entries are not always repeated.
# Assays:
# Experiment in all cases: cell viability relative to vehicle control; higher = less cytotoxic
# Details in all cases: 10 µM
# [1] = test system: K562
# How it was run: (§1)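 Mutant clones made by CRISPR editing and their isogenic wild-type counterparts, from four leukaemia lines, were exposed to a single 10 µM dose of each library compound for 48 h. The supernatant was then removed and CellTiter-Glo luminescence was read. Viability was reported as percent of the on-plate vehicle control.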
# [2] = test system: MARIMO
# How it was run: as §1
# [3] = test system: MOLM14
# How it was run: as §1
# [4] = test system: OCI-AML2
# How it was run: as §1
SMILES,cell viability ([1]; SRSF2 genotype: SRSF2 P95H/wt),cell viability ([1]; SRSF2 genotype: SRSF2 wt/wt),cell viability ([2]; SRSF2 genotype: SRSF2 P95H/wt),cell viability ([2]; SRSF2 genotype: SRSF2 wt/wt),cell viability ([3]; SRSF2 genotype: SRSF2 P95H/wt),cell viability ([3]; SRSF2 genotype: SRSF2 wt/wt),cell viability ([4]; SRSF2 genotype: P95H/wt),cell viability ([4]; SRSF2 genotype: wt/wt)
CC(C)n1cnc2c(NCCc3ccc(O)cc3)nc(-c3csc4ccccc34)nc21 [StemRegenin 1],50.9% and 50.1%,56%,84.6%,92.4%,64.5%,89.6%,86.8%,83.5%
"C[C@H](Nc1ncnc2nc[nH]c12)c1cc2cccc(Cl)c2c(=O)n1-c1ccccc1 [Duvelisib (IPI-145, INK1197)]",93.1% and 95.6%,94.3%,67.6%,62.3%,50.2%,51.6%,28.7%,38%
CN1CCN(C2=Nc3cc(Cl)ccc3Nc3ccccc32)CC1 [Clozapine (Clozaril)],85.7% and 106%,98.8%,104%,94.4%,101%,106%,100%,98.1%
"CC(C)n1nccc1-c1ncccc1COc1cccc(O)c1C=O [Voxelotor(GBT440, GTx011)]",97.7% and 98.4%,91.8%,104%,103%,85.8%,94%,99.7%,98.3%
COc1cc2oc(=O)ccc2cc1O [Isoscopoletin],95.2% and 95.4%,96.4%,95.6%,94.7%,104%,97.2%,97.1%,93.8%
CC(=O)NC[C@H]1CN(c2ccc(N3CCOCC3)c(F)c2)C(=O)O1 [Linezolid (Zyvox)],81.9% and 81.7%,84.3%,85%,92.5%,88.3%,85.5%,81.4%,86.7%
Cc1cccc(-c2[nH]ncc2-c2ccc3ncccc3n2)n1,97.9% and 108%,107%,107%,114%,94.6%,105%,78.9%,83.5%
O=C(Nc1ccccc1-c1cn2c(CN3CC[C@@H](O)C3)csc2n1)c1ccc2ccccc2c1,23.9% and 46%,39.3%,57.1%,65%,72.4%,80.5%,65.3%,64.4%
N#CC(=C(/N)Sc1ccccc1N)/C(C#N)=C(\N)Sc1ccccc1N,70.5% and 77.5%,72.7%,38.2%,37.1%,54.9%,57.2%,48.9%,48.1%
O=C(c1cccc(Br)c1)N1CCC(N2CCCC2)CC1,105% and 98.6%,91.6%,92.3%,110%,105%,105%,87.9%,101%
CNc1nc(Nc2cn(C(C)(C)C#N)nc2C)ncc1C(F)(F)F,101% and 102%,103%,101%,108%,98.8%,101%,102%,105%
